# Source: PubChem
# BAZ2B inh = qHTS Assay for Inhibitors of BAZ2B | Bromodomain adjacent to zinc finger domain protein 2B (Homo sapiens), Q9UIF8 | AlphaScreen BAZ2B-H3K14Ac peptide displacement | Potency, µM (top dose mostly 114 µM), inactives show top-dose activity change, negative = inhibition, most hits filed as inhibitors | actives 4.4% (n = 360,000) | AID 504333, 2011; also: % is scaled to controls: 0 for no effect and ±100 for the full control effect; nearly all actives have a fitted effect of over 60% in size
#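 Inhibition is scored as reduced AlphaScreen emission. The BAZ2B/b-H3(5-23)K14Ac complex (50 nM each) in PBS pH 7.4, 0.01% Tween-20 meets compound (up to 110 uM) for 30 min at RT before bead addition.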
# L3MBTL1 block = qHTS Assay for the Inhibitors of L3MBTL1; AlphaScreen L3MBTL1–H3K9me1 peptide binding; Potency, µM (series often up to 57.1 µM), inactives show at the highest dose activity, negative = inhibition, hits mostly inhibitors; actives 0.66% (n = 230,000); AID 485360, 2010; also: % is scaled to controls: 0 for no effect and ±100 for the full control effect; nearly all actives have a fitted effect of over 60% in size
# Target sequence (Q9Y468 whole entry, looked up): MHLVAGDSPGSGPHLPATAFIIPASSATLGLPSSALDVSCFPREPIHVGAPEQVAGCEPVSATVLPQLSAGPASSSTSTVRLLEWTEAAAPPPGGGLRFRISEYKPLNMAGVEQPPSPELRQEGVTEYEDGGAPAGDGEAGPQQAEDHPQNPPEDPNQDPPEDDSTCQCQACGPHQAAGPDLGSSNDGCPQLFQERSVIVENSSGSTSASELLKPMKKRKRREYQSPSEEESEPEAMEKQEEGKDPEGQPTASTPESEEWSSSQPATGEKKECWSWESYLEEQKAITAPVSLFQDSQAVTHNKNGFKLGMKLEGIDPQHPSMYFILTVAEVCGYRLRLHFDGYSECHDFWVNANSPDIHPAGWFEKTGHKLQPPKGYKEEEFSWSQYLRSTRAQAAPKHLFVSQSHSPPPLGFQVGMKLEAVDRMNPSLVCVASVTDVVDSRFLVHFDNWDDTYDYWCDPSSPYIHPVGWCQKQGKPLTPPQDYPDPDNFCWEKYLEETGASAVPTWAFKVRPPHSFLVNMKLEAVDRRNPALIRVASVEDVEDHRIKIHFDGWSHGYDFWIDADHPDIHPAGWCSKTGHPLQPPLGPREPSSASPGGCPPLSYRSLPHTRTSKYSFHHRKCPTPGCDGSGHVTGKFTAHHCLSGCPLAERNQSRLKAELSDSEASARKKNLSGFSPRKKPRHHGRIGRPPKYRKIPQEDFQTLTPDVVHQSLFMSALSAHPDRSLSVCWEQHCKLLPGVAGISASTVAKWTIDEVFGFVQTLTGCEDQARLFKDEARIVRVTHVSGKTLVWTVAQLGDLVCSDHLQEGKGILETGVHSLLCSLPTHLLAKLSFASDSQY
#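 Read-out is AlphaScreen signal from streptavidin donor and nickel chelate acceptor beads (10 ug/mL final each) bridging L3MBTL1 (50 nM) and biotinylated K9-monomethylated H3(1-15) peptide (75 nM), after 30 min compound exposure at room temperature.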
# PLK1 PBD inh = qHTS for Inhibitors of PLK1-PDB (polo-like kinase 1 - polo-box domain): Primary Screen; Serine/threonine-protein kinase PLK1 (Homo sapiens), P53350; AID 720504, 2013; Potency, µM, inactives show max response, negative = inhibition, actives largely listed as inhibitors; actives 2.8% (n = 360,000); Plk1 PBD binding of FITC phosphopeptide, fluorescence polarization; also: series mostly up to about 57 µM; % is scaled to controls: 0 for no effect and ±100 for the full control effect; nearly all actives have a fitted effect of over 65% in size
# HP1b chromo inh = HTS for Inhibitors of HP1-beta Chromodomain Interactions with Methylated Histone Tails; AlphaScreen HP1-beta / biotin-H3K9me3 peptide binding; Chromobox protein homolog 1 (Homo sapiens), P83916; AID 540317, 2011; Potency, µM (series often up to 114 µM), inactives show top-dose activity change, negative = inhibition, hits mostly inhibitors; actives 0.56% (n = 390,000); also: nearly all actives have a fitted effect of over 70% in size
#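 Compound inhibition of the preformed complex between 50 nM HP1-beta and 50 nM biotinylated H3K9me3 peptide was read by AlphaScreen. Buffer was PBS pH 7.4 with 0.01% Tween-20. Incubations ran 30 min at room temperature, with 10 ug/mL donor/acceptor beads.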
# VDR inh = Inhibitors of the vitamin D receptor (VDR): qHTS; Vitamin D3 receptor (Homo sapiens), P11473; AID 504847, 2011; Potency, µM, without a hit: max response, negative = inhibition, actives largely listed as inhibitors; VDR-SRC2-3 peptide fluorescence polarization, 2 h; actives 0.93% (n = 400,000); also: % is scaled to controls: 0 for no effect and ±100 for the full control effect
#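 Compounds are added to VDR with labelled SRC2-3 coactivator peptide and held 2 h at room temperature. Inhibition of the VDR–peptide interaction is then read as a change in fluorescence polarization.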
# JMJD2A Tudor inh = qHTS Assay for Inhibitors of JMJD2A-Tudor Domain; AlphaScreen JMJD2A-Tudor / H3K4me3 peptide binding; Potency, µM (doses to about 114 µM), for the others: at the top dose activity change, negative = inhibition, actives largely listed as inhibitors; actives 4.4% (n = 390,000); AID 504339, 2011; also: % is scaled to controls: 0 for no effect and ±100 for the full control effect; nearly all actives have a fitted effect of over 50% in size
# An asterisk follows results filed as active; ? = inconclusive; / = no result given; [ ] = another dose, or the depositor's remark. The list is not random: actives were taken first. Their share in the collection is about 6.9%. Calls follow the shape of the dose curve; as a rule, active = well fitted curve in the direction sought with a large enough effect; inconclusive = small, poorly fitted or top-dose-only effect, or another doubt; inactive = no such curve, though single readings can be large; an effect the other way counts as inactive or inconclusive. Potency is read from the fitted curve at half-maximal effect.
SMILES,BAZ2B inh,L3MBTL1 block,PLK1 PBD inh,HP1b chromo inh,VDR inh,JMJD2A Tudor inh
O=C(c1cccc(F)c1)N1CCC2(CCCN(c3ccc(-c4ccccc4)cc3)C2)CC1,/,/,/,/,-13.1%,/
CCOc1ccc(N)c(SSc2cc(OCC)ccc2N)c1,31.6µM*,/,1.68µM*,17.8µM*,10µM*,12.6µM*
O=C(O)CNC(=O)CCn1nnc2ccccc2c1=O,-10.8%,2.3%,29.9µM*,-3.9%,?,-6.6%[11.4 µM]
O=C(NNC(=S)NC1CCCCC1)c1sc2ccccc2c1Cl,1.8%,-4.2%,21.2µM*,?,-20.2%,?
CC(=O)N1c2ccc(S(=O)(=O)NCCC(=O)N3CCCC(C)C3)cc2CC1C (stereo unspecified),-1.8%,/,23.8µM*,24.0%,?,?
COc1ccc(C(c2c(C)[nH]n(-c3ccccc3)c2=O)c2c(C)[nH]n(-c3ccccc3)c2=O)cc1OC,?,?,2.67µM*,-51.5%,-7.8%,?
Cc1cc(C)n(-c2nc3ccccc3nc2Nc2ccc(N(C)C)cc2)n1,3.16µM*,/,/,8.91µM*,-13.7%,11.2µM*
COc1ccc(S(=O)(=O)CCC(=O)NC2CCCCC2)cc1,4.6%,/,29.9µM*,-15.0%,-8.6%,-7.5%[11.4 µM]
COc1ccc2c(c1)cc1c(=O)n(CC(=O)NC3CC3)nc(C)n12,1.3%,/,/,42.1%,?,8.0%
COc1ccc(N2CCN(C(=O)CSc3ccccc3N)CC2)cc1,-38.4%,-5.0%,23.8µM*,2.4%,-4.3%,-30.8%
COc1cc([N+](=O)[O-])cc(/C=N/NC(=O)c2ccc(C)nc2)c1O,10µM*,?,2.0%,15.6%,1.2%,?
O=C1ON=C(c2ccc(Cl)cc2)/C1=C/c1ccc(O)cc1,?,/,0.474µM*,7.0%,?,-6.2%
NC(=S)NNc1ccnc2cc(Cl)ccc12,50.1µM*,-3.3%,21.2µM*,?,-14.7%,44.7µM*
COc1ccc(OCCCCn2c(C3CC(=O)N(c4cccc(Cl)c4)C3)nc3ccccc32)cc1 (stereo unspecified),-19.0%,/,/,4.0%,9.5%,-23.2%
Cc1cc(-c2cc(C)c(N)cc2C)c(C)cc1N,/,/,-17.6%,?,0.9%,?
Cn1c(SCC(=O)c2ccc(O)c(O)c2)nnc1-c1cccs1,50.1µM*,-83.3%,-7.3%,-4.6%,-3.7%,25.1µM*
COc1cc(NC(=O)CCc2c(C)nc3c(-c4ccc(F)cc4)c(C)nn3c2C)cc(OC)c1OC,-15.0%,/,/,40.3%,-13.8%,-17.8%
Clc1cccc(-c2ccc(C=Nc3ccc(N4CCOCC4)cc3)o2)c1Cl,17.8µM*,-28.9%,-7.2%,-15.1%,?,25.1µM*
CCCCN(C(=O)c1cc(=O)[nH]c2ccccc12)c1c(N)n(CCC)c(=O)[nH]c1=O,-2.2%,-3.1%,2.3%,36.0%,14.1%,16.2%
CCOC(=O)c1c(C)[nH]c(C)c1S(=O)(=O)N1CCC(C(=O)NCc2ccc(OC)cc2)CC1,3.2%,/,/,2.8%,0.4%,89.1µM*
O=C(OCc1cc(=O)n2nc(C3CC3)sc2n1)c1ccc(F)cc1,-14.6%,/,/,11.9%,15.1%,-13.0%
Cc1nnc(NC(=O)C23CC4CC(C)(CC(C)(C4)C2)C3)s1,/,/,10.4%,49.2%,-4.2%,3.4%
O=C(Nc1nccs1)c1ccc(-c2cccc([N+](=O)[O-])c2)o1,-29.0%,/,?,?,-30.8%,56.2µM*
COc1ccc(/C=C(\CC(=O)O)c2nc3ccccc3s2)cc1O,-11.9%,/,-22.3%,21.0%,-1.1%,-23.1%
COc1ccc(Oc2nc(-c3ccccn3)nc3ccccc23)cc1,-16.1%,-16.6%,1.3%,6.2%,0.6%,?
SMILES,BAZ2B inh,L3MBTL1 block,PLK1 PBD inh,HP1b chromo inh,VDR inh,JMJD2A Tudor inh
Cc1ccc(C)c(N2C(=N)S/C(=C\c3ccc(-c4ccccc4C(=O)O)o3)C2=O)c1,20µM*,?,?,-37.7%,-21.3%,31.6µM*
Nc1nc(-c2ccc(NC(=O)c3ccco3)cc2)cs1,-18.7%,/,-19.5%,-15.3%,15.6%,-18.9%
NCCNc1ccc(C(=O)N2c3ccccc3Sc3ccccc32)cc1[N+](=O)[O-],39.8µM*,-5.7%,2.4%,-29.1%,?,?
CCOc1ccccc1C(=O)NC(C(=O)Nc1cccnc1)C(C)C (stereo unspecified),5.2%,7.2%,2.0%,33.1%,-23.8%,-15.8%
Cc1ccc(-c2nnc(Nc3ccc(O)cc3)c3ccccc23)cc1S(=O)(=O)N1CCCCC1,-15.0%,/,/,-6.5%,-11.5%,?
Cc1ccc(C2=Nc3ccccc3N=C(c3ccc(F)cc3)C2)c(O)c1,6.6%,/,/,60.2%,3.5%,-6.9%
COc1ccc(CCNC(=S)N2CCC(C(N)=O)CC2)cc1,-1.3%,/,33.6µM*,?,-0.8%,-2.1%
Cc1ccc(Nc2nc(-c3ccc(F)cc3)cs2)nc1,-24.3%,-1.7%,2.5%,36.2%,-6.7%,1.7%
Cn1nc(C(F)(F)F)c(/C=N/OC(=O)c2ccccc2)c1Cl,0.8%,8.9%,0.8%,29.2%,5.7%,-6.7%
Cc1ccccc1Oc1nc2c(C)cccn2c(=O)c1/C=C(\C#N)C(=O)Nc1c(C)n(C)n(-c2ccccc2)c1=O,?,-8.0%,-28.6%,-7.7%,50.1µM*,?
COc1cc(C2CC(=O)Nc3cc4c(cc32)OCCO4)cc(OC)c1O (stereo unspecified),-12.9%,/,/,19.2%,-15.4%,-25.0%
COc1ccc(NC(=O)COc2ccc3c(C)cc(=O)oc3c2)cc1S(=O)(=O)N1CCCCC1,7.5%,-3.8%,-2.5%,21.7%,33.1%,-17.4%
CC(=O)c1ccc(NC(=O)c2cc(S(=O)(=O)N3CCOCC3)ccc2C)cc1,-8.2%,/,-12.8%,21.7%,3.1%,-12.1%
O=C(CCN1C(=O)COc2ccccc21)NCCN1CCc2ccccc2C1,-1.4%,-0.5%,0.3%,19.6%,1.7%,?
C=C1C(=O)[C@]23C[C@H]1CCC2[C@@]1(C)C(C[C@@H]3O)[C@](C)(C(=O)OC)CC[C@@H]1OC(C)=O (stereo partly specified),/,/,10.6µM*,/,/,/
NC(=S)N=Nc1c(O)cc(O)c2[nH]c(=O)ccc12,/,/,7.52µM*,17.8µM*,?,50.1µM*
COc1ccccc1OC(C)C(=O)Nc1c(C(=O)c2ccc(Cl)cc2)oc2ccccc12 (stereo unspecified),-0.8%,/,/,41.9%,-14.8%,6.2%
